Rows were chosen to be rich in hits. Some 4.2% of all compounds tested hit in one or more screens of this group.
ALOX12 inh – blocks human arachidonate 12S-lipoxygenase; P18054; purified 12hLO, xylenol orange hydroperoxide absorbance; Potency, µM (highest dose often 108 µM), for the others: at the top dose activity change, negative = inhibition, most hits filed as inhibitors; 580,000 tested, 1.1% active
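Hydroperoxide product was detected by ferrous iron/xylenol orange as the 573 to 405 nm absorbance ratio. Arachidonic acid at 40 uM (final) was turned over for 30 min at room temperature by 150 nM human 12hLO, pH 7.0 Hepes buffer, after 15 min compound preincubation.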
PLK1 PBD block – PLK1 (human) polo-box domain binding inhibition; Plk1 PBD binding of FITC phosphopeptide, fluorescence polarization; AID 720504; Potency, µM, for the others: max response, negative = inhibition, most hits filed as inhibitors; P53350; 360,000 tested, 2.8% active; further: series mostly up to about 57 µM; nearly all actives have a fitted effect of over 65% in size
Target sequence (P53350 whole entry, looked up, the tested form may be a part): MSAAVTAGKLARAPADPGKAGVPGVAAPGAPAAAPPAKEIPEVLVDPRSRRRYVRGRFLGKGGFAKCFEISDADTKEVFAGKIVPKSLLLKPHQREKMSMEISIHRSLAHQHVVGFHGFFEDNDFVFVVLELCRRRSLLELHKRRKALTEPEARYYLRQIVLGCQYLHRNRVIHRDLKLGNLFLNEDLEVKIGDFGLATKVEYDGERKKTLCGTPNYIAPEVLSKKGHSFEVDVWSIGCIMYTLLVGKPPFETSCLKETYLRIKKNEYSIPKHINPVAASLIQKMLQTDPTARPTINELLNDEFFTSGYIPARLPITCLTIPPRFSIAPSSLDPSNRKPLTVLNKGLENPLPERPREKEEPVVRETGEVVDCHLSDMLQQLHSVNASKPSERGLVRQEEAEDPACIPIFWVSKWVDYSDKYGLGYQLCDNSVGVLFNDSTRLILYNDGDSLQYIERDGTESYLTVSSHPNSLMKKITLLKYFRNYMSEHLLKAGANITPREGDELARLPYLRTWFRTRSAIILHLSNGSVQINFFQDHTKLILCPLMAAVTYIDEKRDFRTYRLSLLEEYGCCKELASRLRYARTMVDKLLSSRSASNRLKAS
Sfp PPTase inh – inhibitors of Bacillus subtilis Sfp phosphopantetheinyl transferase. Biochemical Sfp PPTase activity, qHTS. Q9F4F7. 310,000 tested, 3.5% active. Potency, µM, for inactives: largest response in the series, negative = inhibition, actives largely listed as inhibitors;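 further: the enzyme is Sfp with the accession as filed and its product quenches rhodamine fluorescence; 0% = enzyme reaction without inhibitor and -100% = no enzyme wells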
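Compounds were incubated with enzyme (final 15 nM) for 15 min at room temperature before substrate addition started the reaction. Fluorescence at 525 nm excitation, 598 nm emission was recorded immediately and after 30 minutes.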
VDR inh – inhibitors of human vitamin D receptor | P11473 | VDR-SRC2-3 peptide fluorescence polarization, 2 h | Potency, µM, for the others: max response, negative = inhibition, hits mostly inhibitors | 400,000 tested, 0.93% active
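Signal is fluorescence polarization, reporting how far test compounds block the interaction of VDR with the SRC2-3 coregulator peptide after a 2 h room-temperature incubation.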
Active calls of the source: *; ? = inconclusive; . = no result given; [ ] = dose if it differs, or a comment. The call rests on the fitted dose curve; in most records, active means well fitted curve in the direction sought with a large enough effect; inconclusive means small, poorly fitted or top-dose-only effect, or another doubt; inactive means no such curve, though single readings can be large; an effect the other way counts as inactive or inconclusive. Unless noted, on the % scale 0 is the no-effect control and ±100 the full control effect; potency means the concentration at half of the fitted maximal effect.

SMILES	ALOX12 inh	PLK1 PBD block	Sfp PPTase inh	VDR inh
CCOC(=O)C(=Cc1ccccc1)C(=O)OCC	-11%	.	-21%	10µM*
CC(C)(C)N1NC2(CCCCC2)NC1=S	?	?	22µM*	2%
COc1ccccc1-c1nn(-c2ccccc2)cc1C(=O)NCC(C(C)C)N1CCOCC1 (configuration not stated)	1%	.	.	.
C/C(CC(=O)NCc1ccc(F)cc1)=N\NC(N)=S	-20%	-29%	56µM*	-9%
O=C(COc1ccc(Cl)cc1)N1CC2CC(C1)[C@H]1CCCC(=O)N1C2 (some centres not stated)	4%	.	.	.
COCCCNC(=O)C(=O)NCC(c1ccco1)N1CCN(c2ccc(OC)cc2)CC1 (configuration not stated)	13%	?	4%	-20%
Cc1ccc(OCCN2C(=O)c3ccccc3C2=O)c(C)c1	-12%	-5%	2%	5%
COC(=O)c1cc(NC(=O)c2nccnc2C(=O)O)cc(C(=O)OC)c1	?	-5%	56µM*	6%
COc1ccc(OC)c(C2C(C#N)=C(N)N(N(C)C)C3=C2C(=O)CCC3)c1 (configuration not stated)	18%	-5%	12%	-20%
Cc1ccc(NCc2nnc(SCC(=O)c3ccccc3)n2Cc2ccco2)c(C)c1	0%	-14%	-13%	?
COc1ccc(Cl)cc1C(C)=O	20%	.	.	.
Cc1ccccc1NC(=O)Cc1cccc(C(F)(F)F)c1	-1%	-14%	9%	-3%
C=CCNC(=S)N/N=C(\C)c1cccc(NC(C)=O)c1	?	-9%	50µM*	3%
COC(=O)c1cc(NC(=O)c2ccccc2)c(=O)oc1C	25%	?	-11%	1%
O=C(NCC1COCCO1)c1ccc(CN2CCC(N3CCCC3)CC2)[nH]c1=O (configuration not stated)	9%	.	.	.
O=C(Nc1cccc(Oc2ccc(C(=O)O)c(C(=O)O)c2)c1)c1ccc(-c2ccccc2)cc1	6%	19µM*	0%	2%
CCOc1ccc(C=Nc2ccc(N(C)C)cc2)cc1	32µM*	.	.	.
Cc1cccc(NC(=O)c2ncn3c2C(=O)NC[C@@H]3C)c1	?	0%	.	.
C/C(=N\NC(=O)c1cccc(S(=O)(=O)N2CCCC2)c1)c1cccs1	58%	27µM*	19%	-18%
COC(=O)C1CCN(S(C)(=O)=O)CC1	0%	-5%	7%	-6%
CN(C)CCNc1ccc2ncn3c4ccc(O)cc4c(=O)c1c23	?	12µM*	.	10%
O=C(NCc1cccs1)c1ccc(S(=O)(=O)N2CCOCC2)cc1	2%	-2%	14%	-1%
COc1ccc(N(Cc2cc(=O)[nH]c3ccccc23)C(=O)c2ccco2)cc1	-25%	-13%	56µM*	6%
COc1cc(OC)c(C=O)c(OC(=O)N2CCOCC2)c1	18%	-5%	14%	2%
O=c1cc(-c2ccc(F)cc2)[nH][nH]1	28%	4%	3%	?
SMILES	ALOX12 inh	PLK1 PBD block	Sfp PPTase inh	VDR inh
CC(C)(Cc1ccc(O)cc1)NC(=O)CC(=O)N/N=C/c1ccc([N+](=O)[O-])cc1	1%	-9%	-7%	7%
CC(=O)Nc1ccc(C(=O)COC(=O)c2nc3nc(C)cc(C)n3n2)cc1	40µM*	0%	.	-7%
Cc1nc(N2CCCCC2)sc1C(=O)c1ccc(SCCO)c([N+](=O)[O-])c1	0%	8.4µM*	-26%	?
Cc1onc(-c2ccccc2Cl)c1C(=O)Nc1ccc(S(=O)(=O)Nc2nccs2)cc1	?	-16%	7%	2%
CCCN(CC(=O)Nc1ccccc1OC)Cc1c(O)ccc2ccccc12	?	9.5µM*	-10%	?
CCOC(=O)/C=C/[C@H]1CCc2cccc(Cl)c2O1	-1%	21µM*	.	-25%
Cc1scc(C(=O)Nc2ccccc2C#N)c1C	11%	.	.	.
COc1cccc(N2C(=O)NC(=NC3CCCC3)C23CCCN(CC2CCCCC2)C3)c1 (configuration not stated)	79µM*	.	.	.
Cc1ccc(Nc2n[nH]c(=S)s2)cc1	32µM*	24µM*	.	.
CCc1nncn1C1CCN(S(=O)(=O)c2cc(C)ccc2C)CC1	20%	.	.	.
O=C1OCCC1CCC(=O)N1CCc2c(nc(-c3ccccc3)[nH]c2=O)C1 (configuration not stated)	17%	.	.	.
C=Cc1c(C)c2cc3nc(cc4[nH]c(cc5nc(cc1[nH]2)C(C)=C5CCC(=O)O)c(CCC(=O)OC)c4C)[C@@]1(C)C3=CC=C(C(=O)OC)[C@H]1C(=O)OC (tested in a mixture with another compound)	.	.	?	1.1µM*
Nc1sc2c(c1C(=O)c1ccccc1)CCCC2	-11%	21µM*	50µM*	?
O=C(CSc1nnc2c(n1)[nH]c1ccccc12)Nc1ccc(N2CCOCC2)cc1	42%	?	7.9µM*	4%
COc1ccc(C2(c3ccc(OC)cc3)NC(=O)N(CC(=O)Nc3ccccc3C)C2=O)cc1	172%	-7%	79µM*	8%
O=C1COCC2(CN1Cc1ccccc1)CN(c1ccccc1)C2	-8%[176 µM]	.	.	.
